# Results: PubChem BioAssay (Tox21)
# Results filed as inconclusive are left out. A call without a number means that no potency is given here. Unmarked numbers belong to inactive results. The source made the active and inactive calls. The call rests on the fitted dose curve; in most records, active means well fitted curve in the direction sought with a large enough effect in the repeat runs; inconclusive means weak or mixed curves; inactive means no such curve, though single readings can be large; an effect the other way counts as inactive or inconclusive.
# Tests used:
# [1] = target: Cytochrome P450 2D6 (Homo sapiens) (UniProt P10635); experiment: Cytochrome P450 Family 2 Subfamily D Member 6 (CYP2D6) small molecule antagonists: luciferase reporter qHTS assay (AID 1671196); further: nearly all actives have a fitted effect of over 50% in size; further: potency means the concentration at half of the fitted maximal effect; on activity change, negative = inhibition: series mostly up to about 120 µM
# How it was run: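 Each well received CYP2D6 with its proluciferin substrate and chemical, sat 10 min, then got NADPH regeneration solution for 1 h at room temperature. Luminescence in RLU served as the activity measure.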
# [2] = target: Cytochrome P450 2C9 (Homo sapiens) (UniProt P11712); experiment: Cytochrome P450 Family 2 Subfamily C Member 9 (CYP2C9) small molecule antagonists: luciferase reporter qHTS assay (AID 1671198); further: nearly all actives have a fitted effect of over 50% in size; further: potency means the concentration at half of the fitted maximal effect; on activity change, negative = inhibition: series mostly up to about 120 µM
# How it was run: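 CYP2C9 activity was measured with a P450-Glo proluciferin substrate. Enzyme–substrate mix was held with compound for 10 min at room temperature, then NADPH regeneration solution was added for 1 h at 37C. Luciferin product was read as luminescence.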
# [3] = target: Cytochrome P450 1A2 (Homo sapiens) (UniProt P05177); experiment: Cytochrome P450 Family 1 Subfamily A Member 2 (CYP1A2) small molecule antagonists: luciferase reporter qHTS assay (AID 1671199); further: nearly all actives have a fitted effect of over 50% in size; further: potency means the concentration at half of the fitted maximal effect; on activity change, negative = inhibition: series mostly up to about 120 µM
# How it was run: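 Enzymatic CYP1A2 assay, human, luminescent: 10 min compound–enzyme–substrate preincubation, 1 h NADPH-dependent turnover, 20 min detection step, room temperature throughout. Reduced light indicates lower CYP1A2 activity.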
# [4] = target: Voltage-gated inwardly rectifying potassium channel KCNH2 (Homo sapiens) (UniProt Q12809); experiment: Human Ether-a-go-go-Related Gene (hERG) channel small molecule antagonists: fluorescence cell-based qHTS assay (AID 1671200);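 further: hERG-expressing U2OS cells given a thallium stimulus after FluxOR II dye loading; series mostly up to about 77 µM; nearly all actives have a fitted effect of over 50% in size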
# How it was run: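 Cell line hERG-U2OS; dye FluxOR II, 1 h RT dark; Tl+ stimulus; ex 480/em 540 nm, read each second for 2 min.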
# [5] = target: Cytochrome P450 2C19 (Homo sapiens) (UniProt P33261); experiment: Cytochrome P450 Family 2 Subfamily C Member 19 (CYP2C19) small molecule antagonists: luciferase reporter qHTS assay (AID 1671197); further: nearly all actives have a fitted effect of over 65% in size; further: potency means the concentration at half of the fitted maximal effect; on activity change, negative = inhibition: series mostly up to about 120 µM
# How it was run: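 Enzyme-substrate mix with proluciferin substrate (P450-Glo CYP2C19 system) preincubated with compounds 10 min at room temperature; NADPH regeneration solution added, 37C for 1 h; detection reagent stops reaction, luminescence read after 20 min. Ketoconazole positive control.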
# [6] = target: Cytochrome P450 3A4 (Homo sapiens) (UniProt P08684); experiment: Cytochrome P450 Family 3 Subfamily A Member 4 (CYP3A4) small molecule antagonists: luciferase reporter qHTS assay (AID 1671201); further: nearly all actives have a fitted effect of over 50% in size; further: potency means the concentration at half of the fitted maximal effect; on activity change, negative = inhibition: series mostly up to about 120 µM
# How it was run: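 Room-temperature assay throughout: 10 min compound–enzyme/substrate preincubation, 1 h reaction after NADPH regeneration solution, 20 min detection. Luciferin formed from proluciferin substrate is quantified by luminescence.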
# Sequence of Cytochrome P450 2C19 (Homo sapiens) (P33261 whole entry, looked up): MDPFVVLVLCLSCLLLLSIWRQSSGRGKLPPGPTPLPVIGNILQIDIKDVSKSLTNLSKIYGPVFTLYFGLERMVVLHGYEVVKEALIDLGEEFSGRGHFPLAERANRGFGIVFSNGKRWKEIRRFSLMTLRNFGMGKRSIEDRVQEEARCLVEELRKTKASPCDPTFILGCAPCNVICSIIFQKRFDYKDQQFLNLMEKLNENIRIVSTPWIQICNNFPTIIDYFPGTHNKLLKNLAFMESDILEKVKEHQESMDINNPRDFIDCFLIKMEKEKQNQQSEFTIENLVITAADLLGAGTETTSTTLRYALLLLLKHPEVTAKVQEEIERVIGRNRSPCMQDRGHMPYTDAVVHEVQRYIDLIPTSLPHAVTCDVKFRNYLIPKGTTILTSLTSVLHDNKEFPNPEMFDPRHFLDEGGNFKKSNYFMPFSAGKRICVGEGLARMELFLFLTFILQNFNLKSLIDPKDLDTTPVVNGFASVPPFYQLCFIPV
# Sequence of Cytochrome P450 2C9 (Homo sapiens) (P11712 whole entry, looked up): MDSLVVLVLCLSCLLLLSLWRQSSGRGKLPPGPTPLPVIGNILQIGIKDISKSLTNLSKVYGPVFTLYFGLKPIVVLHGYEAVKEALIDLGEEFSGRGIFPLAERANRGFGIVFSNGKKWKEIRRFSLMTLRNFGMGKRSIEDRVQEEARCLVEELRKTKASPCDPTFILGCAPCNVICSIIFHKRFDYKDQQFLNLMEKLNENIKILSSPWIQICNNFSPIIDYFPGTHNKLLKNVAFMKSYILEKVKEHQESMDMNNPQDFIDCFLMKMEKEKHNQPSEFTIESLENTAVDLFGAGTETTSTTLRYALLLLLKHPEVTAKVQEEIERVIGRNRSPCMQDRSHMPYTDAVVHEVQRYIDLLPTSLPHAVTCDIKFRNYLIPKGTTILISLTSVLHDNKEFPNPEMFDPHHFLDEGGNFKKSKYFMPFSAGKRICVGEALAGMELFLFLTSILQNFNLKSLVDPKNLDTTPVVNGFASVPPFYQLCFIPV
# Sequence of Cytochrome P450 2D6 (Homo sapiens) (P10635 whole entry, looked up): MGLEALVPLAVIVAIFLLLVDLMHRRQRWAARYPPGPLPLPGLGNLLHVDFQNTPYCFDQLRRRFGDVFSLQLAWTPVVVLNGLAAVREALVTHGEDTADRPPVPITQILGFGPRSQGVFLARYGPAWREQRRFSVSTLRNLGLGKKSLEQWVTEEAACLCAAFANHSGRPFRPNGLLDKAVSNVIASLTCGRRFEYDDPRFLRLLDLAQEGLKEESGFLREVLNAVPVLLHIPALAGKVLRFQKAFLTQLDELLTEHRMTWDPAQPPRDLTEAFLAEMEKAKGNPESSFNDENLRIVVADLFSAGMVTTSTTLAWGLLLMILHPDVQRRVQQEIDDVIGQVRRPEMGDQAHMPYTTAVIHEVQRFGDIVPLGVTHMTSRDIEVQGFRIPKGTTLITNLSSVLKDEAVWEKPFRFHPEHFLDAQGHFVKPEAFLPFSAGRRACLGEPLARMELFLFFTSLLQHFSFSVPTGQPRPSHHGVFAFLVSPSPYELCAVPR
# Sequence of Cytochrome P450 1A2 (Homo sapiens) (P05177 whole entry, looked up): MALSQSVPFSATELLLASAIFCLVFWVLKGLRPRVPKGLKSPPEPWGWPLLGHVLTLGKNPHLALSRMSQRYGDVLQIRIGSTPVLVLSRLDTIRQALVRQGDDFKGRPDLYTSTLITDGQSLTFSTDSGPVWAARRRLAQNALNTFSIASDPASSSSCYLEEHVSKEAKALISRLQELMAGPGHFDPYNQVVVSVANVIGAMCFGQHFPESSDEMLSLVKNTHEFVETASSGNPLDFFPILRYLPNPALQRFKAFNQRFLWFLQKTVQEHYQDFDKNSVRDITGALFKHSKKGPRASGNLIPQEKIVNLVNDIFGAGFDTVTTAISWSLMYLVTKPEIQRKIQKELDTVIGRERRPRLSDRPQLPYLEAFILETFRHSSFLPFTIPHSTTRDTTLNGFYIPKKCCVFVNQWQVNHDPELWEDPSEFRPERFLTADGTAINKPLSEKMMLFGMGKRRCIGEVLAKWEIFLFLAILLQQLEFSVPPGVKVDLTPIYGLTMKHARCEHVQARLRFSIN
# Sequence of Voltage-gated inwardly rectifying potassium channel KCNH2 (Homo sapiens) (Q12809 whole entry, looked up): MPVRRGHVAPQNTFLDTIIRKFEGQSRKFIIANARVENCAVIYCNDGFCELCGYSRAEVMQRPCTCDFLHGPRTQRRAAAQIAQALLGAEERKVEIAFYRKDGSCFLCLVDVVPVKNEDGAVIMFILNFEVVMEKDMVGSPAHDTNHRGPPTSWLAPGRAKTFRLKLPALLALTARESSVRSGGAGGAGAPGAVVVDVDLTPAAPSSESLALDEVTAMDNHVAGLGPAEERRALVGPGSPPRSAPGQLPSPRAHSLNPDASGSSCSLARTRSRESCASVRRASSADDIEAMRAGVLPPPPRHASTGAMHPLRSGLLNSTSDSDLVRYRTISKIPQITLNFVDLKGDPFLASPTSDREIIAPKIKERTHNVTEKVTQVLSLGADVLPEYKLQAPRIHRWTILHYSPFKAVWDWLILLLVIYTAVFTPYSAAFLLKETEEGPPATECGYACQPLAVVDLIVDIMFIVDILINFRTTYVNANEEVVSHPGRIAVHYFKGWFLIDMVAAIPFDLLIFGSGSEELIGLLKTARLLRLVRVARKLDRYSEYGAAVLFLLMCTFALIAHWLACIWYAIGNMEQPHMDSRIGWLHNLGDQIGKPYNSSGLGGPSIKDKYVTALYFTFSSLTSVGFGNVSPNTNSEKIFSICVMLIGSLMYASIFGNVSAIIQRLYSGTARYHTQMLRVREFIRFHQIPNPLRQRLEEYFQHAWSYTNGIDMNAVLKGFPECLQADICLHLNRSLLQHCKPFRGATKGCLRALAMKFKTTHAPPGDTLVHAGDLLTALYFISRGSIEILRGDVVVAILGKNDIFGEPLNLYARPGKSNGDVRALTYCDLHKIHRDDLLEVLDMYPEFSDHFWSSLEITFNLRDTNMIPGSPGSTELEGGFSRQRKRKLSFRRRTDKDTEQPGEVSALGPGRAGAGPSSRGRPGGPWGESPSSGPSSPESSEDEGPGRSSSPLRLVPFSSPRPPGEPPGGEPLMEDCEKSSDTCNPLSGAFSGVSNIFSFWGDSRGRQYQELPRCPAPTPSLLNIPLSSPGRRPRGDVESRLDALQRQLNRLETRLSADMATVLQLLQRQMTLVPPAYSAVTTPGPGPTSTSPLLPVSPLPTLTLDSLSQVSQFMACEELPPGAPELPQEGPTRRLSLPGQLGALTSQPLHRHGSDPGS
# Sequence of Cytochrome P450 3A4 (Homo sapiens) (P08684 whole entry, looked up): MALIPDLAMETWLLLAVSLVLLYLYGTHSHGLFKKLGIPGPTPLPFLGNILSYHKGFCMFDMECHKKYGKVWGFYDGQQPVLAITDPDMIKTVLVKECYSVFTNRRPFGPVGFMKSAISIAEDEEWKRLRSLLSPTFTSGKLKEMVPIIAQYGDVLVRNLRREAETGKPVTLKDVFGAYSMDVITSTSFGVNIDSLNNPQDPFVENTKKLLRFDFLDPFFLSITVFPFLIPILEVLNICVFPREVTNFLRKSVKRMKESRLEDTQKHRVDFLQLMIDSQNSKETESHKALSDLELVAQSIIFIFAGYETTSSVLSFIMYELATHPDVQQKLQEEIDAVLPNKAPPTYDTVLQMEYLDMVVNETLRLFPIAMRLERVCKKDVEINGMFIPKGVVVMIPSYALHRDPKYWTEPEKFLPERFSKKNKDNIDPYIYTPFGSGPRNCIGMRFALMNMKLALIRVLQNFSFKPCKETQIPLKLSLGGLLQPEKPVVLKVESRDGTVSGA
smiles,measurement,setting,value
NS(=O)(=O)c1cc(-c2nn[nH]n2)c(NCc2cccs2)cc1Cl,Potency,[1],inactive
same,Potency,[2],24.5 µM (active)
same,Potency,[3],inactive
same,Potency,[4],inactive
CCC1(C)NC(=O)NC1=O (stereo unspecified),Potency,[1],inactive
same,Potency,[5],inactive
same,Potency,[4],inactive
same,Potency,[6],inactive
CCCC(CCC)(C(=O)OCC)C(=O)OCC,Potency,[1],inactive
same,Potency,[5],inactive
same,Potency,[4],inactive
same,Potency,[6],inactive
CCC(=O)Nc1ccc(O)cc1,Potency,[1],inactive
same,Potency,[2],inactive
same,Potency,[3],inactive
same,Potency,[4],inactive
same,Potency,[6],inactive
Cc1ccc(C)c(N)c1,Potency,[1],20 µM (active)
same,Potency,[5],7.11 µM (active)
same,Potency,[4],inactive
same,Potency,[6],3.56 µM (active)
CCN[C@H]1CN(CCCOC)S(=O)(=O)c2sc(S(N)(=O)=O)cc21,Potency,[1],inactive
same,Potency,[2],inactive
same,Potency,[3],inactive
same,Potency,[4],inactive
same,Potency,[6],inactive
CN1C(=O)CC(c2ccccc2)C1=O (stereo unspecified),Potency,[1],inactive
same,Potency,[5],inactive
same,Potency,[4],inactive
O=C(Cl)c1cccc([N+](=O)[O-])c1,Potency,[1],inactive
same,Potency,[2],inactive
same,Potency,[3],34.6 µM (active)
same,Potency,[4],inactive
same,Potency,[6],inactive
CCCCNc1ccc(C(=O)OCCN(CC)CC)cc1,Potency,[1],3.89 µM (active)
same,Potency,[5],inactive
same,Potency,[6],inactive
CCOc1ccc(OCC)c(Cl)c1,Potency,[1],inactive
same,Potency,[2],inactive
same,Potency,[3],25.2 µM (active)
same,Potency,[4],inactive
same,Potency,[6],inactive
COC(=O)c1ccc2cc(C(=O)OC)ccc2c1,"activity change, negative = inhibition",[1],-8.11% [at 23.6 µM]
same,Potency,[2],inactive
same,Potency,[3],2.58 µM (active)
same,"activity change, negative = inhibition",[4],9.84% [at 15.8 µM]
same,"activity change, negative = inhibition",[6],16.2% [at 23.6 µM]
O=C1CCCCCCCCCCC(=O)OCCO1,Potency,[1],inactive
same,Potency,[5],35.6 µM (active)
same,Potency,[4],inactive
same,Potency,[6],31.7 µM (active)
Nc1ccc(Oc2ccc(N)c(N)c2)cc1,Potency,[1],5.64 µM (active)
same,Potency,[2],6.33 µM (active)
same,Potency,[3],35.6 µM (active)
same,Potency,[4],inactive
same,Potency,[6],3.56 µM (active)
